Calls of active or inactive are those of the source. How the source made its calls: active means hit-call score of the fitted dose curve at least 0.9, where 1 is the maximum; inactive means score below 0.9.
Columns and labels:
Conditions in all cases: mRNA level, 48 h; actives raise or lower the signal
[1] = read-out: Intercellular Adhesion Molecule 1 (ICAM1), ICAM1 (gene 3383); experiment: LTEA_HepaRG_ICAM1: Life Technologies and Expression Analysis (LTEA) Assay for Intercellular Adhesion Molecule 1 (ICAM1) using HepaRG (AID 2283507)
How it was run: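 Differentiated HepaRG cells in serum-free induction medium were exposed in duplicate for 48 h to eight half-log concentrations up to 100 uM in 0.5% DMSO. Transcript levels were measured by qRT-PCR normalized to ACTB, GAPDH and POLR2A; bidirectional fits relative to DMSO.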

[2] = read-out: Insulin-like growth factor-binding protein 1 (IGFBP1), IGFBP1 (gene 3484); experiment: LTEA_HepaRG_IGFBP1: Life Technologies and Expression Analysis (LTEA) Assay for Insulin-like growth factor-binding protein 1 (IGFBP1) using HepaRG (AID 2283508)
How it was run: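 Differentiated human HepaRG cells in serum-free induction medium were exposed in duplicate for 48 h to eight concentrations, top 100 uM with half-log dilutions, in 0.5% DMSO. Transcript levels came from qRT-PCR normalised to ACTB, GAPDH and POLR2A, fitted bidirectionally against DMSO.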

[3] = read-out: Interleukin 6 (IL6), IL6 (gene 3569); experiment: LTEA_HepaRG_IL6: Life Technologies and Expression Analysis (LTEA) Assay for Interleukin 6 (IL6) using HepaRG (AID 2283509)
How it was run: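 HepaRG, ~100,000 cells/well, 48 h pre-culture; serum-free induction medium; cmpd 8-pt half-log from 100 uM, 0.5% DMSO, duplicate, 48 h. Lysis in RLT, TaqMan qRT-PCR; gain or loss vs DMSO.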

[4] = read-out: Interleukin 6 Receptor (IL6R), IL6R (gene 3570); experiment: LTEA_HepaRG_IL6R: Life Technologies and Expression Analysis (LTEA) Assay for Interleukin 6 Receptor (IL6R) using HepaRG (AID 2283510)
How it was run: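 Differentiated HepaRG cells, plated 48 h, then exposed in duplicate for 48 h in serum-free induction medium to 8 half-log concentrations (top 100 uM, 0.5% DMSO). IL6R mRNA measured by TaqMan qRT-PCR, normalized to ACTB/GAPDH/POLR2A; bidirectional fit vs DMSO.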

[5] = read-out: Potassium channel subfamily K member 1 (KCNK1), KCNK1 (gene 3775); experiment: LTEA_HepaRG_KCNK1: Life Technologies and Expression Analysis (LTEA) Assay for Potassium channel subfamily K member 1 (KCNK1) using HepaRG (AID 2283511)
How it was run: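 Gain or loss of KCNK1 mRNA is the read-out, quantified by qRT-PCR against three housekeeping genes after 48 h chemical treatment of human HepaRG liver cells. Concentrations ran from 100 uM downward in half-log steps, vehicle 0.5% DMSO.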

[6] = read-out: Keratin 19 (KRT19), KRT19 (gene 3880); experiment: LTEA_HepaRG_KRT19: Life Technologies and Expression Analysis (LTEA) Assay for Keratin 19 (KRT19) using HepaRG (AID 2283512)
How it was run: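 Differentiated human HepaRG cells, plated 48 h, were exposed in duplicate for 48 h in serum-free induction medium to eight half-log concentrations up to 100 uM in 0.5% DMSO. KRT19 mRNA was quantified by qRT-PCR, normalized to ACTB, GAPDH and POLR2A, and fitted bidirectionally versus DMSO.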

[7] = read-out: JUN Transcription Factor, JUN (gene 3725); experiment: LTEA_HepaRG_JUN: Life Technologies and Expression Analysis (LTEA) Assay for JUN Transcription Factor using HepaRG (AID 2283513)
How it was run: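 HepaRG cells, 48 h post-plating, exposed 48 h in serum-free induction medium to 8-point half-log series (top 100 uM, 0.5% DMSO), duplicate; mRNA by qRT-PCR (TaqMan, Fluidigm), normalized to ACTB/GAPDH/POLR2A; bidirectional fit vs DMSO.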

[8] = read-out: Lipase C (LIPC), LIPC (gene 3990); experiment: LTEA_HepaRG_LIPC: Life Technologies and Expression Analysis (LTEA) Assay for Lipase C (LIPC) using HepaRG (AID 2283514)
How it was run: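 Read-out is LIPC transcript level by TaqMan qRT-PCR, normalized to three housekeeping genes, after 48 h chemical treatment of human HepaRG liver cells. Curves span eight concentrations topping at 100 uM; activity in either direction scored relative to 0.5% DMSO.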

[9] = read-out: Lipoprotein lipase (LPL), LPL (gene 4023); experiment: LTEA_HepaRG_LPL: Life Technologies and Expression Analysis (LTEA) Assay for Lipoprotein lipase (LPL) using HepaRG (AID 2283515)
How it was run: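 Read-out is LPL transcript level by qRT-PCR, normalized to three housekeeping genes and fitted bidirectionally against the DMSO control. Human HepaRG cells received chemicals for 48 h at up to 100 uM.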

[10] = read-out: MicroRNA 122 (MIR122), gene 406906; experiment: LTEA_HepaRG_MIR122: Life Technologies and Expression Analysis (LTEA) Assay for MicroRNA 122 (MIR122) using HepaRG (AID 2283516); further: the transcript read is the microRNA miR-122
How it was run: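 Differentiated human HepaRG cells in serum-free induction medium exposed 48 h to 8 half-log concentrations from 100 uM in 0.5% DMSO, duplicate. MIR122 quantified by Fluidigm TaqMan qRT-PCR, normalised to ACTB, GAPDH, POLR2A; fold change fitted bidirectionally versus DMSO.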

[11] = read-out: matrix metalloproteinase-10 (MMP10), MMP10 (gene 4319); experiment: LTEA_HepaRG_MMP10: Life Technologies and Expression Analysis (LTEA) Assay for matrix metalloproteinase-10 (MMP10) using HepaRG (AID 2283517)
How it was run: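 Gain or loss of MMP10 mRNA is fitted relative to the 0.5% DMSO vehicle. The human hepatic line HepaRG receives a 48-hour serum-free exposure, in duplicate, with a maximum concentration of 100 uM.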

MYC, MYC (gene 4609) = experiment: LTEA_HepaRG_MYC: Life Technologies and Expression Analysis (LTEA) Assay for MYC using HepaRG (AID 2283518)
How it was run: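 Differentiated human HepaRG cells, plated 48 h then switched to serum-free induction medium, were exposed in duplicate for 48 h to 8-point half-log series up to 100 uM in 0.5% DMSO. MYC mRNA measured by qRT-PCR, normalized to ACTB/GAPDH/POLR2A.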

[12] = read-out: matrix metalloproteinase-3 (MMP3), MMP3 (gene 4314); experiment: LTEA_HepaRG_MMP3: Life Technologies and Expression Analysis (LTEA) Assay for matrix metalloproteinase-3 (MMP3) using HepaRG (AID 2283519)
How it was run: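 HepaRG, human; 48 h dosing, 8 conc. (max 100 uM, half-log), duplicate, 0.5% DMSO. Readout: MMP3 transcript by Fluidigm TaqMan qRT-PCR, ACTB/GAPDH/POLR2A-normalised. Gain or loss fitted vs DMSO.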

[13] = read-out: Paternally Expressed 10 (PEG10), PEG10 (gene 23089); experiment: LTEA_HepaRG_PEG10: Life Technologies and Expression Analysis (LTEA) Assay for Paternally Expressed 10 (PEG10) using HepaRG (AID 2283520)
How it was run: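 Differentiated HepaRG cells exposed 48 h in serum-free induction medium to eight half-log concentrations topping at 100 uM, 0.5% DMSO, in duplicate. PEG10 mRNA quantified by TaqMan qRT-PCR, normalized to ACTB, GAPDH and POLR2A; bidirectional fit versus DMSO.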

[14] = read-out: Protein phosphatase 2A (PPP2R4), PTPA (gene 5524); experiment: LTEA_HepaRG_PPP2R4: Life Technologies and Expression Analysis (LTEA) Assay for Protein phosphatase 2A (PPP2R4) using HepaRG (AID 2283522)
How it was run: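 Differentiated human HepaRG cells in serum-free induction medium were exposed 48 h to 8 concentrations (top 100 µM, half-log steps, duplicate) in 0.5% DMSO. PPP2R4 mRNA was measured by TaqMan qRT-PCR, normalised to ACTB, GAPDH and POLR2A, and fitted bidirectionally versus DMSO.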

[15] = read-out: Phosphatase and tensin (PTEN), PTEN (gene 5728); experiment: LTEA_HepaRG_PTEN: Life Technologies and Expression Analysis (LTEA) Assay for Phosphatase and tensin (PTEN) using HepaRG (AID 2283523)
How it was run: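 Read-out is PTEN transcript level by multiplexed TaqMan qRT-PCR after 48 h chemical treatment of human HepaRG cultures in serum-free induction medium. Concentrations spanned 100 uM downward in half-log steps, 0.5% DMSO throughout; activity fitted in both directions against vehicle.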

[16] = read-out: solute carrier (SLC22A1), SLC22A1 (gene 6580); experiment: LTEA_HepaRG_SLC22A1: Life Technologies and Expression Analysis (LTEA) Assay for solute carrier (SLC22A1) using HepaRG (AID 2283524)
How it was run: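 HepaRG (human liver line), 48 h dosing in serum-free induction medium; 8 conc., half-log down from 100 uM, 0.5% DMSO vehicle, duplicates. Endpoint: SLC22A1 mRNA, qRT-PCR, housekeeping-normalized; gain/loss fit vs DMSO.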

[17] = read-out: Pyruvate Dehydrogenase Kinase 4 (PDK4), PDK4 (gene 5166); experiment: LTEA_HepaRG_PDK4: Life Technologies and Expression Analysis (LTEA) Assay for Pyruvate Dehydrogenase Kinase 4 (PDK4) using HepaRG (AID 2283525)
How it was run: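 In this multiplexed human HepaRG expression assay, cells are treated 48 h with test chemicals across an eight-point range starting at 100 uM. PDK4 mRNA changes, normalized to ACTB/GAPDH/POLR2A, are fitted in both directions relative to vehicle.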

[18] = read-out: NAD(P)H dehydrogenase [quinone] 1 (NQO1), NQO1 (gene 1728); experiment: LTEA_HepaRG_NQO1: Life Technologies and Expression Analysis (LTEA) Assay for NAD(P)H dehydrogenase [quinone] 1 (NQO1) using HepaRG (AID 2283526)
How it was run: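 Differentiated human HepaRG cells in serum-free induction medium, dosed in duplicate for 48 h at 8 half-log concentrations up to 100 uM in 0.5% DMSO. NQO1 mRNA by qRT-PCR normalized to ACTB, GAPDH, POLR2A; bidirectional fit versus DMSO baseline.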

[19] = read-out: Nuclear factor erythroid 2-related factor 2 (Homo sapiens) (UniProt Q16236); experiment: LTEA_HepaRG_NFE2L2: Life Technologies and Expression Analysis (LTEA) Assay for Nuclear factor erythroid 2-related factor 2 (NFE2L2) Transcription Factor using HepaRG (AID 2283527);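 further: TaqMan qRT-PCR transcript level normalised to ACTB GAPDH and POLR2A housekeeping genes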
How it was run: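 Transcript level of NFE2L2 is the read-out, measured by microfluidic TaqMan qRT-PCR and normalized to three housekeeping genes. Human HepaRG cultures received test chemical for 48 h at up to 100 uM in half-log steps. Gain or loss of signal is fitted relative to 0.5% DMSO.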

Measured: outcome

Sequence of Nuclear factor erythroid 2-related factor 2 (Homo sapiens) (Q16236 whole entry, looked up): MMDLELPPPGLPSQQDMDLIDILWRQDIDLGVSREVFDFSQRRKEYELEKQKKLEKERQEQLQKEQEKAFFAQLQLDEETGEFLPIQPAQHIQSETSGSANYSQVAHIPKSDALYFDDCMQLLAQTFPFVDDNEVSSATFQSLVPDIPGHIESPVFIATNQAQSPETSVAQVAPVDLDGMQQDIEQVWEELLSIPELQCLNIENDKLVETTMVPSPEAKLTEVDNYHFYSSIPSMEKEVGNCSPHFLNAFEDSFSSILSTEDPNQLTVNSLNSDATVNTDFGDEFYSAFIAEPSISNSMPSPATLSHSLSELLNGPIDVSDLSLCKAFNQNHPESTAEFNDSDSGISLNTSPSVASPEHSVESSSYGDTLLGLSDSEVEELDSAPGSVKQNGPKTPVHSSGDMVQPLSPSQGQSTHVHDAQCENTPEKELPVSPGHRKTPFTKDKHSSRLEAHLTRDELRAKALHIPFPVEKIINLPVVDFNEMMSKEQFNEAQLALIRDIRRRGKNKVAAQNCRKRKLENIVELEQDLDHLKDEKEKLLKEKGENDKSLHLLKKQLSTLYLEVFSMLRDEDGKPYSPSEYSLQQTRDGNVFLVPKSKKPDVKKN

N#CCCCCC#N
inactive: all assays above

O=[N+]([O-])c1ccc(Cl)cc1
inactive: all assays above

— PubChem BioAssay (EPA / NIEHS)
